The record followed here is PubChem BioAssay (NCI).

Common to all, as to experiment: NCI-60 one-dose screen, 48 h (100 = growth as untreated, 0 = no growth, -100 = all killed)
Holding throughout (settings): 10 µM unless noted

For assay [1], the system named is HCT-15 colon.
Assay [2] deals with HT29 colon.
Assay [3] relates to SNB-75 CNS.
In assay [4] the test system is U251 CNS.
Assay [5] has as its system PC-3 prostate.
The subject of assay [6] is SK-MEL-5 melanoma.
The subject of assay [7] is UACC-62 melanoma.
The subject of assay [8] is LOX IMVI melanoma.
Assay [9] has as its system SK-MEL-28 melanoma.
The subject of assay [10] is SNB-19 CNS.

The panel holds about 83,000 compounds, 20% with a hit somewhere; the sample as a whole holds those more often.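 Single-dose data. Exposure time 48 hours. Values below 10 considered active.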 Values without a mark were called inactive. The source made the active and inactive calls.

Take `CSc1nc(Nc2ccc(S(=O)(=O)Nc3ccon3)cc2)c(C#N)c(-c2ccc(Cl)cc2)n1`: the growth in assay [1] is 87.9%; in assay [2], 101%; in [3], 102%; in [4] it was 88.2%; in [5], 109%; in assay [6], 97.4%. Further, the growth in [7] is 107%; in assay [8] it was 62.3%; in assay [9], 118%.

Take `OCCN1CCN(CCCN2c3ccccc3Sc3ccc(C(F)(F)F)cc32)CC1`: the growth in [1] was 18.3%; in assay [2], -43% (active); in [3] it was 46.3%; in assay [10] it was 62.7%; in assay [5] it was 20.4%; in assay [6], -93.3% (active). Besides, the growth was -55.5% (active) in assay [7], -41.6% (active) in assay [8] and -86.6% (active) in assay [9].

With `Cc1ccc(-c2c3c(N)c4c(nc3nc3c2c(C)nn3-c2ccccc2)CCC4)cc1`, the growth was 15% in assay [1]; 3.96% (active) in assay [2]; 105% in assay [3]; 99.4% in assay [10]; 90.4% in assay [6]; 99.8% in assay [7]. Besides, the growth in [8] was -31% (active); in assay [9] it was 70.2%.

For the compound `O=C(N/N=C/c1cccc([N+](=O)[O-])c1)c1ccc(Br)o1`, the growth in assay [1] was 127%; in assay [2], 105%; in assay [3], 98.5%; in [10] it was 83.5%; in assay [6], 97.3%; in [7], 102%. In addition, the growth in assay [8] was 112%; in [9], 133%.

In the case of `C(#Cc1ccccc1C#Cc1ccccn1)c1ccc(OCCCCCCOc2ccc(C#Cc3ccccc3C#Cc3ccccn3)cc2)cc1`, the growth in assay [1] was 41.2%; in [2], 93%; in assay [3], 92.6%; in [4], 50.3%; in [5], 39.6%; in assay [6], 20.6%. For the same compound, the growth was 23.9% in assay [7], 14.7% in assay [8] and 81.8% in [9].

For the compound `COc1ccc(N2CCN(CC(=O)N3CCN(c4nnc(-c5ccc(Cl)cc5)c(-c5ccc(Cl)cc5)n4)CC3)CC2)cc1`, the growth in assay [1] was 45%; in assay [2], 40.9%; in assay [3], 76.3%; in [4], 52.3%; in [5], 22.5%; in [6], 38%. For the same compound, the growth in assay [7] is 66.6%; in assay [8] it was 49.6%; in assay [9], 71.5%.

For the compound `COc1ccc(-c2c3c(N)nc(-c4ccncc4)nc3nc3c2c(C)nn3-c2ccccc2)cc1`, the growth in [1] was 57.1%; in assay [2] it was 23.9%; in [3] it was 80.6%; in [5], 61%; in [6] it was 72.6%; in assay [7], 64.1%. For the same compound, the growth in [8] was 41.2%; in assay [9], 56.2%.

Turning to `Nc1ccc2c(c1)C(=O)c1cc(Cl)c(Cl)cc1-2`, the growth was 103% in [1]; 104% in [2]; 68.7% in assay [3]; 74.9% in [5]; 98% in assay [6]; 77.9% in assay [7]. In addition, the values for the growth in assay [8] and in [9] were 86% and 122%, respectively.

For `CCOc1nc(-c2ccco2)n2nc(-c3ccco3)cc2n1`, the growth in [1] is 99.4%; in assay [2] it was 100%; in assay [3] it was 82.9%; in assay [4], 98.3%; in assay [5], 105%; in assay [6], 81.4%. Further, the growth is 86.4% in assay [7], 98.4% in assay [8] and 110% in assay [9].

As to `CCCCCCC(CC#N)(CCC)CCCC` (configuration not stated), the growth is 108% in [1]; 111% in [2]; 88.7% in assay [3]; 104% in assay [4]; 92.2% in assay [5]; 105% in assay [6]. Further, the growth was 101% in [7], 89.8% in assay [8] and 104% in assay [9].

On to `O=C1/C(=C/c2ccc(F)cc2)Cc2ccccc21`, for which the growth is 94.6% in [1]; 91% in assay [2]; 83.4% in assay [3]; 99.9% in assay [6]; 95.1% in [7]; 103% in [8]. For the same compound, in [9], the growth was 105%.

Take `O=C1/C(=C/c2ccccc2O)C(=S)SN1Cc1ccco1`: the growth in assay [1] was 91.6%; in assay [2] it was 87.6%; in [3], 70.2%; in assay [10], 111%; in [6], 95.8%; in assay [7], 94.4%. Further, the growth in assay [8] is 34.7%; in assay [9], 92%.

Turning to `CNCCCn1c2c(c3ccc(F)cc3c1=O)C(=O)c1cc(OC)cnc1-2`, the growth in [1] is -3.12% (active); in assay [2], -20.9% (active); in assay [3] it was -23.4% (active); in assay [4], -25.8% (active); in assay [5], 6.67% (active); in assay [6], -97.3% (active). Moreover, the growth is -33.4% (active) in assay [7], -70.7% (active) in assay [8] and 9.85% (active) in assay [9].

In the case of `COc1ccc2c(c1)c(CC(=O)[Se]C)c(C)n2C(=O)c1ccc(Cl)cc1`, the growth in assay [1] was 14.9%; in assay [2] it was 2.05% (active); in [10] it was 24%; in [4], 14.9%; in assay [5], 24.2%; in [6], -63.9% (active). In addition, the growth in [7] is 33.6%; in assay [8], -69.5% (active); in assay [9], -7.85% (active).

`COc1ccc(/C=C2\CCc3ccccc3C2=O)cc1`: the growth in assay [1] is 91.3%; in [2], 80.4%; in assay [3], 69.3%; in [5], 82.1%; in assay [6], 99.3%; in [7], 83%. The growth was 77.2% in [8] and 84.9% in assay [9].
